D1 antagonist: Antagonist of Human D 1 Dopamine Receptor: qHTS. 360,000 tested, 3.2% active. activity change, negative = inhibition, % at 10 µM. AID 504652, 2011. HEK293 TREx D1 cells, calcium flux, dopamine EC80; hits give low values; in the data active means activity change below about -30%; further: on the % scale 0 is the no-effect control and ±100 the full control effect
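Cells carrying a force-coupled, tetracycline-inducible human D1 receptor report calcium flux. Each well gets a 10 s baseline, compound with 180 s monitoring, then an EC80 dopamine stimulus with a second 180 s kinetic read.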
TRHR PAM: qHTS for Small Molecule Agonists and Allosteric Enhancers of Human TRH Receptor: Primary Screen for Enhancers | Thyrotropin-releasing hormone receptor (Homo sapiens), P34981 | TRHR cells, fluo-8 calcium fluorescence, EC20 TRH enhancement | enhancement, % at 2 µM | 360,000 tested, 0.66% active; in the data active means enhancement above about 30%; further: 0% is about no effect
Target sequence (P34981 whole entry, looked up): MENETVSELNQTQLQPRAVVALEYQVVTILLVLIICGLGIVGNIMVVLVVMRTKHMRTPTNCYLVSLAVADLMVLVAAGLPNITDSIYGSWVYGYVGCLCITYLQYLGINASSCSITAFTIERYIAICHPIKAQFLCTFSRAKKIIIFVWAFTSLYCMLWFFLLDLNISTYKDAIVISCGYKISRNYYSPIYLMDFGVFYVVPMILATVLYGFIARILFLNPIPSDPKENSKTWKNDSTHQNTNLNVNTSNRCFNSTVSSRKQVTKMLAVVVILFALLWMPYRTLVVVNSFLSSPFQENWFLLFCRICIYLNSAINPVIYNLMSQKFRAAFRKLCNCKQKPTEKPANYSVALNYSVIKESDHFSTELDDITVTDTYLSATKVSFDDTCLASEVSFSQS
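Enhancer read-out: after compound pinning and an initial kinetic agonist-mode read, an EC20 of TRH (10 nM final) was injected and fluo-8 calcium signal (Ex 480/Em 530) followed at 1 s/cycle for 100 cycles in TRHR-expressing cells.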
D1 potentiator: Potentiators of Human D1 Dopamine Receptor: qHTS; D(1A) dopamine receptor (Homo sapiens), P21728; HEK293 TREx D1 cells, calcium flux, dopamine EC20 potentiation; potentiation, % at 10 µM; 360,000 tested, 0.036% active; AID 504651, 2011; in the data active means potentiation above about 30%; further: 0% is about no effect
D1 agonist: Allosteric Agonists of the Human D1 Dopamine Receptor: qHTS. activation, % at 2 µM. HEK293 T-REx D1 cells, calcium flux, agonist mode. D(1A) dopamine receptor (Homo sapiens), P21728. AID 504660, 2011. 360,000 tested, 1% active; further: 0% is about no effect
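Agonism was scored from calcium flux recorded over 180 s (1 read/s) after pintool compound addition, following a 10-cycle baseline. Cells were inducible force-coupled HEK293 TREx D1, plated overnight at 30 C and loaded with no-wash calcium dye.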
TRHR agonist: qHTS for Small Molecule Agonists and Allosteric Enhancers of Human TRH Receptor: Primary Screen for Agonists; Thyrotropin-releasing hormone receptor (Homo sapiens), P34981; TRHR cells, calcium flux fluo-8, FDSS agonist mode; activation, % at 2 µM; 360,000 tested, 0.18% active; further: 0% is about no effect
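Read-out: compound-evoked intracellular calcium rise in TRHR cells, fluo-8 dye, kinetic FDSS fluorescence at 1 s/cycle following a 10-cycle baseline. Cells cultured overnight before dye loading (30 min–1.5 h, RT).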
Active calls of the source: *; . = no result given. Rows were chosen to be rich in hits. Some 4.6% of all compounds tested hit in one or more screens of this group. Unless noted, no stated cut-off is given here; in the data, active means activation above about 30%; inactive means the rest.

SMILES | D1 antagonist | TRHR PAM | D1 potentiator | D1 agonist | TRHR agonist
Brc1ccc(CN2C3=NCCCN3c3ccccc32)cc1 | -11 | -3 | -10 | 30* | -1
CC(=O)Nc1ccc(SCc2c(C)noc2C)cc1 | -15 | 3 | -5 | 3 | 0
Cc1cc(C)cc(Oc2ccc(S(=O)(=O)N3CCN(C)CC3)cn2)c1 | -10 | -3 | -3 | 0 | 0
COc1ccc(NC(=O)COC(=O)C2CCN(S(=O)(=O)c3ccccc3)CC2)cc1Cl | -14 | 0 | -4 | 6 | 0
CCCCc1ccc(S(=O)(=O)N2CCN(C(=O)c3ccco3)CC2)cc1 | -31* | -3 | -4 | 9 | 0
Oc1[nH]c2ccccc2c1N=Nc1ccccc1 | 58 | 4 | 5 | 11 | 2
O=C1C=C(N(CCO)Cc2ccccc2)c2ccccc2C1=O | 0 | 39* | 4 | 3 | 0
CCC(C)NC(=O)C1CCC(CNS(=O)(=O)c2ccc(Cl)cc2)CC1 (configuration not stated) | 18 | -3 | 1 | 5 | -1
COc1ccc(CCN2C(=O)c3[nH]nc(-c4ccccc4O)c3C2c2ccc(OC)c(OC)c2)cc1 (configuration not stated) | -2 | 31* | 2 | 2 | 0
O=C(CC(=O)N/N=C/c1ccc(Cl)cc1Cl)NCc1ccccc1 | 0 | 0 | 2 | 2 | 0
Cn1c(CCN2CCN(c3ccccn3)CC2)nc2cc(NS(=O)(=O)c3ccccc3)ccc21 | -32* | -2 | -13 | 7 | 0
CCCc1cc(C(=O)Nc2ccc(C(=O)c3ccc(C)cc3)cc2)n(C)n1 | -35* | 2 | -14 | 6 | 1
COc1ccc(CNC(=O)C2=CC(c3ccc(OC)cc3)=NS(=O)(=O)N2C)cc1 | -28 | 2 | -6 | 0 | 0
Cc1nc2cc(NC(=O)c3ccco3)ccc2n1C | -15 | 0 | -6 | 3 | -2
O=C(CN1C(=O)CCc2cc(S(=O)(=O)N3CCOCC3)ccc21)NCc1ccc(F)cc1 | 4 | 0 | 0 | 1 | 1
Nc1c(C(=O)NCc2ccc3c(c2)OCO3)nnn1Cc1ccc(Br)cc1 | -4 | -6 | 4 | 31* | 4
COc1ccc(S(=O)(=O)N2CCN(Cc3ccc(Cl)cc3)CC2)cc1 | 10 | -1 | -2 | 3 | -1
CN(C)C(CNC(=O)c1ccc(-c2ccccc2)cc1)c1ccccc1 (configuration not stated) | -3 | 31* | -6 | 3 | 1
COc1ccc(Cl)cc1NC(=O)CSc1cc(C)[nH]c(=O)n1 | . | 1 | 0 | 0 | 0
CCOC(=O)C1(CCOc2ccccc2)CCN(Cc2cccc(OC)c2O)CC1 | -45* | 2 | -7 | 13 | 1
COCCCNc1ncnc2c1cnn2-c1ccc(F)cc1 | -8 | 2 | -2 | -1 | 0
Cc1ccc2oc(=O)n(Cc3ccc(OC(C)C)cc3)c2c1 | 2 | -4 | -1 | 4 | -2
CCc1ccc(NCc2cc3cc(OC)c(OC)cc3n(CC(=O)Nc3ccc(F)cc3)c2=O)cc1 | 6 | -5 | -3 | 7 | 4
O=c1ccc2cc(O)c(O)cc2o1 | -41* | -1 | -4 | 2 | 0
CC(=O)Nc1cc(NC(C)=O)cc(C(=O)OCC(=O)N(c2ccccc2)C2CCS(=O)(=O)C2)c1 (configuration not stated) | 7 | 1 | -7 | 0 | 0
SMILES | D1 antagonist | TRHR PAM | D1 potentiator | D1 agonist | TRHR agonist
COc1ccc(S(=O)(=O)NCc2ccccn2)cc1OC | -5 | -2 | -7 | 5 | 0
c1ccc(-c2cnc(-c3ccccc3)nc2)cc1 | 1 | 1 | 7 | 0 | 1
CCCn1ncc(CN2CCN(Cc3ccc(C)o3)C(CCO)C2)c1C (configuration not stated) | 5 | 6 | -11 | 2 | -1
Cn1c(=O)n(C)c2cc(N3CCOCC3)c(NC(=O)c3ccc(F)cc3)cc21 | 3 | 32* | 2 | 2 | 0
Nc1cccc(-c2nc3ccc(C(=O)c4ccccc4)cc3[nH]2)c1 | -31* | -3 | -4 | 1 | 1
Cc1ccc(S(=O)(=O)c2cn(C)c3cc(N4CCCCC4)c(F)cc3c2=O)cc1 | -3 | 4 | -1 | -1 | 0
CC(C)(C)C(=O)Nc1ccc(Sc2ccc([N+](=O)[O-])cc2)cc1 | -34* | -2 | -10 | 7 | -1
COc1ccc(O)c(/C=C2/SC(=S)N(Cc3ccccc3)C2=O)c1 | -5 | -5 | -1 | 40* | 16
N#CC(C(=O)OCc1ccccc1)c1nc2ccccc2nc1N1CCOCC1 (configuration not stated) | 8 | 1 | 4 | 33* | 6
CCC(=O)N1CCc2cc(S(=O)(=O)NCCC(=O)Nc3cccc(SC)c3)ccc21 | -8 | -4 | 0 | 2 | 0
Cc1ccc(OCC(=O)NNC(=O)Cc2ccc(S(=O)(=O)N3CCOCC3)s2)cc1 | -49* | -7 | -2 | 2 | 0
COCC(C)N1CC(O)=C(c2nc(-c3ccc(Cl)cc3)cs2)C1=N (configuration not stated) | -31* | 1 | -16 | 1 | 0
Cc1ccc(-c2cc(Cc3ccc(F)cc3)c(=O)[nH]n2)cc1 | -47* | 1 | -11 | 0 | 0
COc1ccc(N2CC(C(=O)N[C@@H](CC(C)C)C(=O)NC3CCCCC3)CC2=O)cc1 (some centres not stated) | 19 | 1 | -3 | 5 | 1
OC(CC#CCN1CCOCC1)(c1ccccc1)c1ccccc1 | -31* | -2 | -7 | -3 | 0
NS(=O)(=O)c1ccc(NC(=O)/C=C/c2ccc3c(c2)OCO3)cc1 | -48* | -1 | 8 | 4 | 0
COc1ccc(S(=O)(=O)n2ccc(C)n2)cc1C | 0 | 0 | 3 | -1 | 0
O=S(=O)(Nc1ccc(Cc2ccncc2)cc1)c1ccc(Br)cc1 | -73* | 4 | -7 | 11 | 2

Screening data deposited in PubChem by National Center for Advancing Translational Sciences (NCATS).
